KLF5 inh: kruppel-like factor 5 inhibition. DLD-1 KLF5 promoter-luciferase reporter, luminescence. inhibition, % at 5 µM. 290,000 tested, 0.23% active;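 active = inhibition above a per-plate limit of that plate's mean compound inhibition plus 3 SD, cut at about 60% in these data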;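 note: 0% = DMSO wells and 100% = LY294002 at 200 µM; higher means less KLF5 promoter-driven luciferase light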
697 NFkB inh: lowers PMA/ionomycin-induced NF-kB signal in 697 B cells. 330,000 tested, 0.33% active. inhibition, % at 4 µM. 697 B-cell NF-kB luciferase reporter, 16 h; in the data active = inhibition above about 35%
aSyn UTR inh: 5' untranslated region of α-synuclein, MLPCN primary screen; alpha-synuclein 5'UTR reporter, inhibitor activity; inhibition, % (tested at 7.5 µM); 300,000 tested, 0.82% active; in the data active = inhibition above about 60%;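 note: H4 neuroglioblastoma cells stably carrying SNCA 5'UTR luciferase fusion; 0% = DMSO wells and 100% = positive control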
Gli-Sufu antag: Gli-Sufu pathway antagonism; Sufu-KO-LIGHT fibroblasts, Gli luciferase reporter luminescence; 340,000 tested, 0.74% active; inhibition, % at 5 µM;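 active = inhibition above about 55%, limit read from the data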;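 note: 0% = DMSO-treated cells and 100% = wells with medium but no cells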
Jurkat NFkB inh: inhibitors of the PMA/ionomycin-induced NF-kB reporter in Jurkat cells. PMA/ionomycin-induced NF-kB luciferase reporter, luminescence. inhibition, % at 4 µM. 330,000 tested, 0.53% active; in the data active = inhibition above about 50%
Mdm2 MdmX PPI: disrupts the human Mdm2-MdmX interaction. 330,000 tested, 3% active. O15151+Q00987. inhibition, % at 8 µM. SaOS-2 split-luciferase Mdm2/MdmX complementation, luminescence;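 active = inhibition of at least 50% at 8 µM in the primary screen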
Target sequence (O15151 whole entry, looked up): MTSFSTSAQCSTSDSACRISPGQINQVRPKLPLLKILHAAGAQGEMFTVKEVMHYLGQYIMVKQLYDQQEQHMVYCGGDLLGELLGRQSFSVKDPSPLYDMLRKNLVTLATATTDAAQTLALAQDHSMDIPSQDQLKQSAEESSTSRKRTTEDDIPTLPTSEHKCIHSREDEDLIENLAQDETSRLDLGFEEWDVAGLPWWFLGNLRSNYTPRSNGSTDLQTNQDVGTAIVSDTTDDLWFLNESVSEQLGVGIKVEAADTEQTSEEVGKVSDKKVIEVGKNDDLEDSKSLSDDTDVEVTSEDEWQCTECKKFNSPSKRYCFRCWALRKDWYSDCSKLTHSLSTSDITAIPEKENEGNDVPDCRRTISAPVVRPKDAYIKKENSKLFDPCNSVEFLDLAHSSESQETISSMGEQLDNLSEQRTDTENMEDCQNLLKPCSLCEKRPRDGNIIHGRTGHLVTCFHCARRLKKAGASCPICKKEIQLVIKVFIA
Target sequence (Q00987 whole entry, looked up): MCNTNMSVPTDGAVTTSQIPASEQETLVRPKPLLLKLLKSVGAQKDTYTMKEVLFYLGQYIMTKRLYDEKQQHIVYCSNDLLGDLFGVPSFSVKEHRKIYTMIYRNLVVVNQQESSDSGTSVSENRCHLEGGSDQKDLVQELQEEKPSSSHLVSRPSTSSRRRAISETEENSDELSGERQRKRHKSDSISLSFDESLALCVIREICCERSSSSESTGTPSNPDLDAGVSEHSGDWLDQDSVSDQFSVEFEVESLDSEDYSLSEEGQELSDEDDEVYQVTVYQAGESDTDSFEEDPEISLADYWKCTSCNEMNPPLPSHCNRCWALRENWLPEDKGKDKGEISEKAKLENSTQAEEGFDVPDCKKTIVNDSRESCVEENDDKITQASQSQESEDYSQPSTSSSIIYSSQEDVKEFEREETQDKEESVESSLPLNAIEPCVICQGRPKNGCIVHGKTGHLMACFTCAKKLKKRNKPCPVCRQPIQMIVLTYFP
Gli antag conf: Gli-SUFU antagonism confirmation, single concentration; shares compounds with Gli-Sufu antag; Sufu-KO-LIGHT cells, Gli luciferase reporter, luminescence; inhibition, % at 5 µM; 2,500 tested, 40% active;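 active = mean inhibition at 5 µM reaching about 45%, limit read from the data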;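 note: plate controls were DMSO-treated cells for no effect and wells lacking cells for full effect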
Gli cytotox: cytotoxic in Gli-SUFU antagonist counter-screen; shares compounds with Gli-Sufu antag; Sufu-KO-LIGHT cells cytotoxicity, ATP luminescence; cytotoxicity, % at 5 µM; 2,500 tested, 32% active; AID 651994;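 active = mean cytotoxicity at 5 µM above about 25%, limit read from the data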;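 note: cells exposed to compound overnight for roughly 16 to 18 hours; plate controls were DMSO wells with cells for no effect and medium without cells for full effect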
Wnt3a counter: inhibits Wnt3a reporter, counter-screen for Gli-SUFU antagonists; inhibition, % at 6.25 µM; AID 651995; 2,500 tested, 20% active; Wnt-LIGHT cells, Wnt3a-driven luciferase reporter, luminescence; shares compounds with Gli-Sufu antag;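 active = mean inhibition above about 25%, limit read from the data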
* = called active by the depositor; . = no result given. Most compounds without a hit are left out; they make up all but 4.1% or so of the library.

SMILES	KLF5 inh	697 NFkB inh	aSyn UTR inh	Gli-Sufu antag	Jurkat NFkB inh	Mdm2 MdmX PPI	Gli antag conf	Gli cytotox	Wnt3a counter
Cc1cccc(Nc2nc(N)nc(-c3oc4ccccc4c3C)n2)c1	-63	-97	-23	-69	-17	34	.	.	.
CC(=O)NC(CC(=O)N1CCN(C(C)=O)CC1)c1ccccc1 (centres undefined)	12	-5	12	0	-6	19	.	.	.
CCn1cc(/C=C(\NC(=O)c2ccc(OC)c(OC)c2)C(=O)NCCCN2CCOCC2)c2ccccc21	4	19	6	-17	-9	1	.	.	.
CCOC(=O)CN1C(=O)/C(=C/c2ccccc2Br)Oc2ccccc21	-4	-13	9	57*	15	26	12	7	-8
COc1ccc(-n2c(-c3ccc(Br)cc3)c[n+]3c2CCC3)cc1	-1	7	-2	80*	23	-1	80*	38*	9
CCOc1ccc2nc(N3CCCC(C(=O)NCCCN4CCCCC4)C3)sc2c1 (centres undefined)	-78	-29	-86	65*	-27	-7	20	11	-212
CCN(C[C@H]1N[C@@](CC)(C(=O)OC)[C@H]2C(=O)N(Cc3ccccc3)C(=O)[C@@H]12)C(=O)c1ccccc1	.	7	.	7	6	20	.	.	.
COc1ccc(OC)c(N=c2oc3c(OC)cccc3cc2C(=O)NCc2ccco2)c1	.	24	-37	1	18	43	.	.	.
COc1ccc(C(=O)Nc2ccc(Cl)cc2C(=O)NCc2ccco2)cc1OC	-40	-17	13	12	-19	16	.	.	.
CN1CCN(/C=N/c2sc3c(c2C#N)CCCCC3)CC1	-120	-118	-147	80*	-99	-101	-31	7	-196
CCOc1ccc(OCc2ccc(C(=O)NC(C)(C)C)o2)cc1	-57	-127	-70	53	-6	-10	13	12	-20
CCN(CC)CCCNC(=O)c1cc(Nc2ccc(OC)cc2)nc2ccccc12	-23	-12	-6	31	-23	34	.	.	.
CC1CCc2nc(NC(=O)Cc3cccs3)sc2C1 (centres undefined)	-94	-101	-160	-78	-105	-112	.	.	.
CC1CN(c2sc(S(C)(=O)=O)nc2S(=O)(=O)c2ccc(Cl)cc2)CC(C)O1 (centres undefined)	-24	-23	10	13	5	27	.	.	.
O=[N+]([O-])c1ccc(S(=O)(=O)CC(CN2CCOCC2)N2CCOCC2)cc1 (centres undefined)	-10	6	-45	2	11	28	.	.	.
Cc1ccc(C(=O)N2CCN3C(=O)c4ccccc4C23c2ccc(Cl)cc2)cc1 (centres undefined)	-9	-8	-69	56*	24	21	61*	10	-23
CCOC(=O)N1CCC(NC(=O)C2CCCN(Cc3nc(-c4cccc(Cl)c4)oc3C)C2)CC1 (centres undefined)	-23	-8	7	54	18	32	60*	34*	-9
Cc1ccc(NC(=S)NNC(=S)Nc2cccc(C(F)(F)F)c2)cc1	-1	-14	-36	-2	-1	-8	.	.	.
COc1ccc2cc3cc(C(=O)N4CCN(C5CCCCC5)CC4)oc3nc2c1	-55	19	-32	53	0	13	26	36*	-23
COc1cccc(C=NNC(=O)C(C)SC(C)C(=O)NN=Cc2cccc(OC)c2)c1 (centres undefined)	.	.	.	52	.	.	6	-14	-10
Cc1[nH]c2ccccc2c1C(=O)CSc1nc2cc(S(=O)(=O)N3CCCCC3)ccc2o1	-14	-20	-23	55*	18	13	42	13	23
Cc1ccccc1NC(=O)COC(=O)C1=COCCO1	.	8	.	-12	-2	14	.	.	.
COc1ccccc1/C=N/NC(=O)C(=O)Nc1ccccc1OC(F)(F)C(F)F	-32	17	-7	16	10	22	.	.	.
Cc1cc(C(C)(C)C)ccc1OCCn1ccnc1	-8	-15	-5	55*	7	10	30	6	-10
CC(=O)c1sc(N/N=C2\CC3CCC2(C)C3(C)C)nc1C (centres undefined)	-14	-20	4	4	2	2	.	.	.
SMILES	KLF5 inh	697 NFkB inh	aSyn UTR inh	Gli-Sufu antag	Jurkat NFkB inh	Mdm2 MdmX PPI	Gli antag conf	Gli cytotox	Wnt3a counter
c1ccc(CCN(Cc2ccccc2)C2CCN(C3CCCC3)CC2)cc1	-27	5	-11	7	1	27	.	.	.
O=C(C1=C[C@H](c2coc3ccccc3c2=O)C[C@H](OCc2ccc(CO)cc2)O1)N1CCN(Cc2ccc3c(c2)OCO3)CC1	-1	-1	35	52	19	37	35	6	-23
Cc1sc2ncnc(NCC(C)(C)N3CCOCC3)c2c1C	-8	-37	17	64*	35	32	58*	27*	21
Cc1ccc(C(=O)COC(=O)c2nc(Cl)ccc2Cl)cc1	.	-4	.	0	6	17	.	.	.
COc1ccc(CCNc2ncnc3cc(OC)c(OC)cc23)cc1OC	-17	.	12	44	.	.	.	.	.
Oc1ccc(C2=CSC3=NCCN23)cc1O	-62	4	-16	1	-19	-4	.	.	.
COc1cc(/C=C2/NC(=O)N(c3cccc(Cl)c3)C2=O)ccc1O	-40	14	-10	75*	30	23	80*	23	46*
CN=c1scc(-c2c[nH]c3ccccc23)n1C	1	-2	.	10	-3	7	.	.	.
CC(C)=CCC/C(C)=C/CNC(=O)C[C@H]1C[C@H](C(=O)N2CCOCC2)[C@@]2(C)c3[nH]c4cc(CCC(=O)N(C)C)ccc4c3CCN2C1=O	.	-1	.	58*	.	35	66*	19	-6
COc1ccc(NC(=O)CSc2nc3ccccc3c(=O)[nH]2)cc1S(N)(=O)=O	.	-2	.	57*	2	3	2	-9	-16
Cc1nnc(-c2ccc(N3CCOCC3)c([N+](=O)[O-])c2)o1	.	13	.	-2	-8	4	.	.	.
CCOc1ccc(NS(=O)(=O)c2ccc(C(=O)N3CCCC(C)C3)cc2)cc1 (centres undefined)	.	-20	-12	57*	-1	20	27	2	-13
CCN(CC)S(=O)(=O)c1ccc(S(=O)(=O)Nc2c(C)nn(C)c2C)cc1	.	-60	-1	65*	32	5	54*	18	25*
Cc1ccc(C2OC(=O)C=C2c2ccccc2)cc1 (centres undefined)	.	10	0	-5	2	13	.	.	.
O=C(Cc1ncc(C(F)(F)F)cc1Cl)NCCc1ccccn1	-6	17	19	55*	11	-7	22	12	1
COc1ccc(CCNC(=O)c2cc3c(=O)n4ccccc4nc3n(CCN3CCOCC3)c2=N)cc1	-11	-28	-46	66*	41	-9	21	5	-46
CCCC(=O)NC1CCc2cc(OC)c(OC)c(OC)c2-c2ccc(OC)c(=O)cc21 (centres undefined)	.	.	.	56*	.	.	58*	64*	-2

Assay outcomes as filed in PubChem BioAssay.
